Data published in PubChem BioAssay AID1259343 (VanderVen Lab, College of Veterinary Medicine, Cornell …, 2017).
Hit rate of the full screen: of about 6,200 compounds, about 2,900 (47%) were called active. The set was probably picked from earlier hits. This is one part of the list. Values without a mark were called inactive. Rule as the data show it: active = inhibition above about 50%; inactive = the rest.

experiment: Mycobacterium tuberculosis growth inhibition, primary screen (AID 1259343); conditions: inhibition: at 10 µM, stronger effect = higher value; outcome: 10 uM

SMILES | inhibition
Cc1cc(Cl)ccc1Oc1ncccc1C#N | 33.1%
CC1=CCCC(C)(C)C1C=CC(C)=NNc1nc2ccccc2[nH]1 (stereo not drawn) | 36.3%
CC(=O)N=c1c(Nc2ccc(Cl)cc2)nc(=O)[nH]n1C | 85.5% (active)
COc1ccc(OCCCOc2ccc([N+](=O)[O-])cc2Cl)cc1 | 37.7%
CCCSc1nnc2c(n1)OC=Nc1ccc(Br)cc1-2 | 87.8% (active)
CCCCCn1c(=O)c2c(nc3n2CCN3Cc2ccco2)n(C)c1=O | 61% (active)
CCN1CCc2c(sc3nc(C4CCCCC4)nc(N4CCNCC4)c23)C1 | 50.1% (active)
Nc1[nH]n(-c2ccccc2)c(=O)c1N=Nc1ccc2ncsc2c1 | -3.23%
O=C(Nc1ncc(-c2ccccc2)s1)OCC(F)(F)F | 0.3%
CC(C)c1cc(=O)[nH]c(-n2nc(-c3cccs3)cc2NC(=O)Cc2ccc(F)cc2)n1 | 6.65%
O=C(NN=Cc1c[nH]c2ccc(Br)cc12)C1CC1 | 13.7%
CSc1nnc(SCc2nc3sc(C(=O)O)c(C)c3c(=O)[nH]2)s1 | 80.8% (active)
CC(C)(C)C1CCC(=NNc2ccc([N+](=O)[O-])cc2)CC1 (stereo not drawn) | -18.8%
Cc1cccc(-c2ccc(CNC(=O)c3ccc(=O)n(C)n3)cc2)c1 | 55.3% (active)
O=S(=O)(Nc1nc2ccccc2s1)c1ccc(Br)s1 | 70.2% (active)
NC(Cc1ccc(C(F)(F)F)cc1)c1csc(Nc2ccccn2)n1 (stereo not drawn) | 47%
CCN=c1scc(-c2ccc(Br)s2)n1N=CC1CCCCC1 | 36%
O=[N+]([O-])c1ccc(C=NC2=NN(c3cccc(C(F)(F)F)c3)CC2)o1 | 87.8% (active)
Cc1ccc(S(=O)(=O)NCC(C)n2nc(C)cc2C)cc1 (stereo not drawn) | 10.1%
Cc1ccsc1C=NNc1ncnc2sc(C)c(C)c12 | 66.9% (active)
Cc1ccc(CNC(=O)CN2CCc3sccc3C2C)cc1 (stereo not drawn) | 27%
CN(C)N=CC=C1CCC(=Cc2ccc(C(F)(F)F)cc2)C1=O | 8.26%
CCOC(=O)CNc1c(-c2ccc(C(F)(F)F)cc2)nc2ccc(Br)cn12 | 24.2%

SMILES | inhibition
CCc1cccc(NC(=O)Cn2nc3ccc(SC(C)C)nn3c2=O)c1 | 77.8% (active)
O=C(O)C1CCN(C(=O)c2ccc(-c3ccc(Cl)cc3)s2)CC1 | 1.69%
CN1CC(C(=O)Nc2ccc3nc(C4CC4)oc3c2)CC1=O (stereo not drawn) | -6.81%
O=P(NCc1ccccc1)(Oc1ccccc1)Oc1ccccc1 | 81.5% (active)
CSc1nnc(SCc2ccc([N+](=O)[O-])cc2)s1 | -12.4%
c1ccc(Cn2nnc3c(SCc4cccnc4)ncnc32)cc1 | -31.8%
COc1ccccc1NC(=O)N(Cc1ccsc1)C1CC1 | 16%
COc1cccc(-c2coc3c(C)c4oc(=O)c(CCC(=O)O)c(C)c4cc23)c1 | 47%
CC1(C)OCC(CN2C(=O)c3ccccc3NC2c2c[nH]c3cnc(OCc4ccccc4)cc23)O1 (stereo not drawn) | 32.8%
CCCCc1ccc(NC(=O)/C=C/c2cnn(C)c2C)cc1 | 93.3% (active)
CNC(=O)c1ccc(-c2cccc(-n3cccn3)c2)s1 | 91.2% (active)
c1nc(NC2CCCCCC2)c2c3c(sc2n1)CCC3 | 68% (active)
Cc1ccc(C2CC2C(=O)Nc2nc(C)c(SCC#N)s2)s1 (stereo not drawn) | 39.7%
C=CC[C@H]1CC(C)=C[C@H](CC=C)N1Cc1ncccc1C(=O)O | -5.55%
O=C(NCCc1cc(Cl)cc(Cl)c1)c1ccc2c(c1)COCO2 | 25.3%
O=C(NCc1ccc(Cl)cc1)c1c(O)nc2ccccn2c1=O | 25.1%
Clc1ccc(-c2noc(CSc3nncs3)n2)cc1 | -30.4%
CCCc1ccc(C(O)c2ncc(-c3ccccc3F)[nH]2)cc1 (stereo not drawn) | 21.1%
CCOc1ccc(Oc2ccc(S(=O)(=O)NC(C)CC#N)cc2)cc1 (stereo not drawn) | 39.1%
CCCCCn1c(=O)c2c(nc3n2CC(C)CN3C2CCCCC2)n(C)c1=O (stereo not drawn) | 92.2% (active)
O=C(Nc1ccc(-c2ccccc2)cc1)C1CC=CCC1C(=O)N1CCc2c([nH]c3ccccc23)C1 (stereo not drawn) | 91% (active)
O=C(NCCc1ccc(Cl)cc1Cl)c1cn[nH]c1 | 91.4% (active)
Cc1cc(=O)[nH]c(-n2nc(C3CC3)cc2NC(=O)c2ccccc2)n1 | 100% (active)

SMILES | inhibition
Cc1cn2nc(NC3CCc4ccccc43)sc2n1 (stereo not drawn) | 41.4%
CC1=C(C)C(=O)C(CCCCC#CCCCC#CCO)=C(C)C1=O | 84.5% (active)
COc1ccc(-c2cc(C(=O)O)n3nc(C(C)(C)C)cc3n2)cc1 | 53.5% (active)
COc1ccccc1CC(=O)N1CCC(n2nc(-c3ccccc3)cc2-c2ccccc2)CC1 | 59.7% (active)
Cc1ccc(C2=CCN(C(=O)CNC(=O)C3CCCCC3)CC2)cc1 | 93.1% (active)
CCOC(=O)c1ccc(NC(=O)CN2CCOC(C)C2)cc1 (stereo not drawn) | 92% (active)
COC(=O)c1cnc(Nc2nc(C(N)c3ccccc3Cl)cs2)nc1C(F)(F)F (stereo not drawn) | 94% (active)
O=c1cc(O)c2sc3nc(C4CC4)cc(C(F)(F)F)c3c2[nH]1 | 38.2%
CCc1c(C)nc2c(O)cccn2c1=O | 92.4% (active)
COCCNc1cc(C)nc2c(-c3ccc(Cl)cc3)cnn12 | 98.7% (active)
O=C(CCl)N1CCN(Cc2c(F)cccc2Cl)CC1 | 66.2% (active)
Cc1cc(NCCOCCO)n2ncc(-c3ccc(Cl)cc3)c2n1 | -5.37%
O=C(CCc1nnc(CCCCc2ccccc2)o1)NCC[C@@H]1C[C@@H]2C=C[C@H]1C2 | 78.5% (active)
CCN(C(=O)c1cc(C)c(-c2ccc(F)cc2)s1)C1CCC1 | 24.1%
Cc1cccc(/C=C/c2nc(-c3cc(C(=O)O)co3)cs2)c1 | 42.9%
CC1CCN(C(=S)NC2CC3CCC2C3)CC1 (stereo not drawn) | 67.5% (active)
S=C(NN=C1CC2CC=CC12)NC1CCCCC1 (stereo not drawn) | 1.05%
CC(C)CNC(=O)c1c(O)nc2sccn2c1=O | 55.9% (active)
O=C(C1CCC1)N1CCC(CCc2ccc(-c3ccccc3)cc2)CC1 | 44.8%
CC(C)OCCCNC(=O)Cc1cc(-c2cc3ccccc3o2)on1 | 90.9% (active)
Fc1ccc(F)c(-c2csc(Nc3ccc4c(c3)OCCO4)n2)c1 | 22.8%
Cc1c(C(=O)NCc2ccc(Cl)c(Cl)c2)sc(=O)n1Cc1ccccc1F | -10.2%
